Data taken from PubChem BioAssay AID493169 (National Center for Advancing Translational Sciences (NCATS), 2011).
Records with an inconclusive call do not appear. Active and inactive are the calls of the source. The call rests on the fitted dose curve; in most records, active means well fitted inhibition curve with a large enough effect; inconclusive means small, poorly fitted or top-dose-only effect; inactive means flat fitted curve, though single readings scatter.

Experiment: CHOP2 Reporter Counterscreen Assay for Inhibitors of Ubiquitin-specific Protease USP2a;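 further: activated enterokinase alone at 50 pM in a cell-free format rather than USP2a or CHOP2; nearly all actives have a fitted effect of over 55% in size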
Conditions: purified enterokinase, fluorogenic substrate, 485/531 nm; series mostly up to 38.3 µM; activity change, negative = inhibition: at the top concentration
Outline: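 Cell-free counterscreen with pre-activated enterokinase alone (50 pM final) in 20mM Tris-HCl pH 8.0, 2mM CaCl2, 2mM beta-mercaptoethanol, 0.05% CHAPS; compound preincubation 30 min RT, reporter substrate 25nM final, fluorescence read after 10 min (Ex 485/Em 531).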
On the % scale 0 is the no-effect control and ±100 the full control effect; potency means the concentration at half of the fitted maximal effect.

Row | Structure (SMILES) | activity change, negative = inhibition | Potency
1 | O=C(CC1Oc2ccccc2NC1=O)NCc1ccc(Cl)cc1 (stereo not given) | -6.43% (inactive) | 
2 | CCCCCCCCCCOC(=O)Cn1c(COc2ccc(C)cc2)[n+](C)c2ccccc21 |  | 5.62 µM (active)
3 | Cc1ccc(NC(=O)c2cc(-c3ccco3)nc3ccccc23)cc1S(=O)(=O)N1CCOCC1 |  | 7.08 µM (active)
4 | CS(=O)(=O)c1nc(-c2ccc(Br)cc2)cc(-c2ccccc2)c1C#N | 0.429% (inactive) | 
5 | C=CCn1c(Br)nc2c1c(=O)n(C)c(=O)n2C | 11.7% (inactive) | 
